Only a selection was taken, and hits are over-represented in it overall.
SF1 inhibitor – SF-1 (human) inhibition. inhibition, % at 10 µM. Q13285. CHO-K1 Gal4-SF-1 LBD luciferase reporter. 0.55% of 65,000 active;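 active = inhibition above the mean inhibition of all tested compounds plus 3 SD, cut at about 48% in these data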;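 also: 0% = SF-1 transfected cells with DMSO and 100% = mock-transfected cells lacking SF-1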
Target sequence (Q13285 whole entry, looked up, the tested form may be a part): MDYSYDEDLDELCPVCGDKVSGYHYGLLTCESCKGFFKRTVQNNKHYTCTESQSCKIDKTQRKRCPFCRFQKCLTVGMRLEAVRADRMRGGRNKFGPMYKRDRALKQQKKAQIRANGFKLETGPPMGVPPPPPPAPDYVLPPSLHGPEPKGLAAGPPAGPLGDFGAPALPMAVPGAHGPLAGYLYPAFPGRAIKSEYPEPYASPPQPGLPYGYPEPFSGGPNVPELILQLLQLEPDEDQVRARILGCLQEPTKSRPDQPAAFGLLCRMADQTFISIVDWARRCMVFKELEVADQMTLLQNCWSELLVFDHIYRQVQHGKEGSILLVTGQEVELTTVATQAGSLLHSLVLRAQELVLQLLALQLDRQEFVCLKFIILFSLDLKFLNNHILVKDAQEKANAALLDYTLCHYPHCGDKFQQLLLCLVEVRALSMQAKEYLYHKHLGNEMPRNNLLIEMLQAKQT
* hit, by the source's call.

What do the screens show for `CCC1CCCCN1C(=O)COc1cc(=O)n(C)c2ccccc12` (centres undefined)?
SF1 inhibitor: 0

Results for Cc1ccc(C2=Nc3ccccc3NC(C)(c3ccc(C)o3)C2)o1 (centres undefined) ?
SF1 inhibitor: -106

Results for CCCSc1nnc(Cn2c(=O)sc3ccccc32)n1-c1ccccc1 ?
SF1 inhibitor: -4

How did CCOC(=O)c1cnc2c(-c3ccccc3)cnn2c1N do in these assays?
SF1 inhibitor: -52

Results for Cc1cnc(NC(=O)CSc2nnc(COc3c(C)cccc3C)o2)s1 ?
SF1 inhibitor: 1

Results for CCOc1cc(NC(=O)c2ccco2)c(OCC)cc1NC(=O)Cc1ccc(OC)c(OC)c1 ?
SF1 inhibitor: -7

How did COc1cc(C2N(c3ccc(Cl)c(Cl)c3)C(=O)C3CCCN32)cc(OC)c1OC (centres undefined) do in these assays?
SF1 inhibitor: 2

How did CS(=O)c1nc(-c2ccc(Br)cc2)cc(-c2ccccc2)c1C#N (centres undefined) do in these assays?
SF1 inhibitor: 61*

How did N#C/C(C(=O)c1ccccc1)=C1/CCCCCN1 do in these assays?
SF1 inhibitor: -61

Results for COc1cccc(NC(=O)CSc2nnc(-c3cc(C)n(-c4ccccc4)c3C)o2)c1 ?
SF1 inhibitor: 67*

Results for Clc1ccc(-c2nc(-c3ccccn3)no2)cc1Cl ?
SF1 inhibitor: 51*

Results for COc1ccc(-c2cc3nc4n(c(=O)c3s2)CCC4)cc1 ?
SF1 inhibitor: 78*

Results for Cc1ccc(NC(=O)C2CCN(S(=O)(=O)c3cnc[nH]3)CC2)nc1 ?
SF1 inhibitor: 8

How did Nc1cccc(-c2nc3ccc(N)cc3s2)c1 do in these assays?
SF1 inhibitor: 61*

Results for Cc1ccc(-n2ncc3c(=O)n(CC(=O)NCc4ccco4)cnc32)cc1C ?
SF1 inhibitor: -12

What do the screens show for `CCOC(=O)CCNC(=O)Nc1ccc2nc(C)n(Cc3cccc(Cl)c3)c(=O)c2c1`?
SF1 inhibitor: 6

Results for CCOC(=O)N1CCC(NC(=O)c2cnn3cccnc23)CC1 ?
SF1 inhibitor: -16

Results for O=C(Nc1ccc(F)cc1)c1cccc2c1C(=O)N(Cc1ccccn1)C2 ?
SF1 inhibitor: -12

How did COc1cccc(-c2nnc(SCC(=O)OC(C)C)n2Cc2ccco2)c1 do in these assays?
SF1 inhibitor: 15

What do the screens show for `O=C(NCc1ccc(N2CCCC2=O)cc1)c1cn(Cc2ccccc2)nn1`?
SF1 inhibitor: -7

How did Fc1ccc(-n2[nH]nnc2=S)cc1N1CCCC1 do in these assays?
SF1 inhibitor: 5

How did COc1cc(OC)cc(-c2cc3nc(C)c(CCC(=O)O)c(C)n3n2)c1 do in these assays?
SF1 inhibitor: 79*

Results for Cc1ccc2c(c1)c1ncnc(N3CCC4(CC3)OCCO4)c1n2C ?
SF1 inhibitor: -67

How did CCCN1C(=O)SC(CC(=O)Nc2ccc(Br)cc2)C1=O (centres undefined) do in these assays?
SF1 inhibitor: 1

How did COc1ccccc1-c1nn2c(-c3ccco3)nnc2s1 do in these assays?
SF1 inhibitor: -59

How did COc1ccc(N2CCN(CCCNC(=O)C3CCCN(S(=O)(=O)c4cnc[nH]4)C3)CC2)cc1 (centres undefined) do in these assays?
SF1 inhibitor: -14

What do the screens show for `COCCn1c(C)cc(C(=O)CSc2nnc(C)s2)c1C`?
SF1 inhibitor: 68*

What do the screens show for `CC(=O)c1c(C)[nH]c(C(=O)OCCCCN2C(=O)c3ccccc3C2=O)c1C`?
SF1 inhibitor: 84*

Results for O=C(O)c1oc2ccccc2c1CN1CCN(c2ccccc2)CC1 ?
SF1 inhibitor: -14

Results for CCC(C)(C(=O)NC1CCCC1)N(C(=O)c1cnccn1)c1c(C)n(C)n(-c2ccccc2)c1=O (centres undefined) ?
SF1 inhibitor: -11

How did O=C(Nc1nnc(C2CCCC2)s1)C1CCN(S(=O)(=O)c2ccc(Cl)cc2)CC1 do in these assays?
SF1 inhibitor: -1

Results for CCCOc1ccc(-c2nnc(-c3ccco3)o2)cc1 ?
SF1 inhibitor: 64*

What do the screens show for `O=C(c1ccc(Cn2cc(Br)cn2)o1)n1cccn1`?
SF1 inhibitor: 12

What do the screens show for `CC(C)c1nc2oc3c(N4CCNCC4)ncnc3c2c2c1CCC2`?
SF1 inhibitor: -15

How did CN=Cc1cc(-c2ccccc2)sc1O do in these assays?
SF1 inhibitor: -56

Results for Cc1ccc(S(=O)(=O)N(Cc2nccn2C)C(C)C)cc1 ?
SF1 inhibitor: 9

How did COc1ccc(OC)c(NC(=O)CCN2CCCC(C)C2)c1 (centres undefined) do in these assays?
SF1 inhibitor: -1

Results for Cc1nc2ccccn2c1P(=Nc1ccccc1)(N(C)C)N(C)C ?
SF1 inhibitor: 3

What do the screens show for `Nc1nc(Cl)nc2c1ncn2[C@H]1C[C@H](O)[C@@H](CO)O1`?
SF1 inhibitor: 79*

What do the screens show for `O=C(C1COc2ccccc2O1)N1CCc2ccccc21` (centres undefined)?
SF1 inhibitor: -54

What do the screens show for `CCOc1ccc(-c2nc(CSCC(=O)NCCN3CCOCC3)c(C)o2)cc1`?
SF1 inhibitor: 65*

What do the screens show for `C=CCN(C(=O)CCC(=O)Nc1cc(C)on1)C(C(=O)NC(C)(C)C)c1cccc(OC)c1OC` (centres undefined)?
SF1 inhibitor: 6

How did Fc1ccc2nc3[nH]c4ccccc4c3nc2c1 do in these assays?
SF1 inhibitor: -90

What do the screens show for `CCCC(=O)Nc1cccc(C(=O)Nc2nccs2)c1`?
SF1 inhibitor: -22

What do the screens show for `CN(Cc1ccco1)C(=O)c1ccc(N2CCCC2=O)cc1`?
SF1 inhibitor: -10

What do the screens show for `O=C(Oc1ccc2c(c1)OCO2)c1cc2c(s1)CCC2`?
SF1 inhibitor: 8

What do the screens show for `CCc1nn(CC(=O)O)c(=O)c2ccccc12`?
SF1 inhibitor: -18

Results for COC(=O)c1cn(C(C)C(=O)NCc2ccco2)c2ccccc12 (centres undefined) ?
SF1 inhibitor: 13

What do the screens show for `COc1ccccc1N(CC(=O)NC1CCCC1)C(=O)c1csnn1`?
SF1 inhibitor: -7

What do the screens show for `CNC(=O)Nc1ccccc1NC(=O)NC`?
SF1 inhibitor: 13

How did Cc1cc(NO)nc(-c2ccc(Br)cc2)n1 do in these assays?
SF1 inhibitor: -64

Results for COc1cc(NS(=O)(=O)c2ccc(C)cc2)c2ncccc2c1 ?
SF1 inhibitor: 94*

Results for CCCCCCC1C(C#N)=C(N)OC2=C1C(=O)CC(C)(C)C2 (centres undefined) ?
SF1 inhibitor: -7

What do the screens show for `Cc1cccc(OCC(O)CN2CCN(C3CCCCC3)CC2)c1` (centres undefined)?
SF1 inhibitor: -36

How did COCCn1c(SCc2nc3ccccc3s2)nc2ccccc21 do in these assays?
SF1 inhibitor: -50

Results for COc1cccc(-c2csc(NC(=O)C3CC3)n2)c1 ?
SF1 inhibitor: -60

What do the screens show for `COc1ccc(CC(=O)Nc2ccc(S(=O)(=O)NCC3CCCO3)cc2)cc1` (centres undefined)?
SF1 inhibitor: 7

What do the screens show for `Cn1c(=O)c2cc(S(=O)(=O)NCCC(=O)NCCC3=CCCCC3)ccc2n(C)c1=O`?
SF1 inhibitor: 12

What do the screens show for `CCOC(=O)Cn1c(CN2CC(C)OC(C)C2)nc2c1c(=O)n(C)c(=O)n2C` (centres undefined)?
SF1 inhibitor: 0

How did CCOC(=O)c1ccc(N2CC(O)=C(c3nc4ccccc4c(=O)[nH]3)C2=N)cc1 do in these assays?
SF1 inhibitor: 0

What do the screens show for `CN(C)c1ccc2c(c1)OC(N)=C(C#N)C2c1cccc(F)c1` (centres undefined)?
SF1 inhibitor: 56*

Results for Clc1ccc(C2=Nn3c(nnc3-c3cccnc3)SC2)s1 ?
SF1 inhibitor: 6

How did CCOC(=O)c1c(NC(=O)CSc2nc(C)cc(C)c2C#N)sc(C(C)=O)c1C do in these assays?
SF1 inhibitor: 0

Compound activity as filed in PubChem BioAssay.
